Measured values: PubChem BioAssay (Tox21)
A number with no mark means an inactive call. Active and inactive are the calls of the source. Calls come from the whole dose curve; as a rule, active = well fitted curve in the direction sought with a large enough effect in the repeat runs; inconclusive = weak or mixed curves; inactive = flat fitted curve, though single readings scatter.
% is set by controls: 0 for no effect and ±100 for the full control effect.

Test: qHTS assay to test for compound auto fluorescence at 460 nm (blue) in HepG2 cells (AID 720687)
Details: autofluorescence 405/460 nm, 1 h; series mostly up to 91.3 µM; fluorescence, % of fluorescent control: at the top concentration
Excerpt: U.S. Tox21 Program National Center for Advancing Translational Sciences [NCATS] NIH Chemical Genomics Center [NCGC] U.S. Environmental Protection Agency [EPA] National Institutes of Environmental Health Sciences [NIEHS] National Toxicology Program [NTP] U.S. Food and Drug Administration [FDA] Tox21 Assay Overview: Compound auto fluorescence often interferes with screening of the compound library against various biological targets and signaling pathways. Some of these compounds may have fluorophoric properties. Such properties may interfere with the assay outputs resulting in false positives and/or negatives. To decrease such complications and ensure the compound activities are relevant in terms of biological response, the Tox21 10K compound library was screened for auto fluorescence. From the fluorophores used as reporter signals in our screening assays, the auto fluorescence equivalencies of compounds against three fluorophores have been evaluated: Triamterene, Fluorescein and Rose Bengal sodium for blue, green and red fluorescence, respectively. The fluorescence intensities were measured using Excitation/Emission wavelengths at 405/460nm, 485/535nm and 540/590nm for blue, green and red labels, respectively. This assay includes the blue fluorescence data.
Tox21 Assay Protocol Summary: 2,000 HepG2 cells in 5 uL of culture medium (MEM containing 10% FBS) per well were dispensed into black wall/clear bottom 1536-well plates using a Multidrop Combi Dispenser (ThermoFisher Scientific, Waltham, MA). The assay plates were incubated overnight at 37 C to allow cell attachment to the well bottom, followed by the transfer of 23 nL compound or DMSO vehicle by a pintool work station (Kalypsys , San Diego, CA). After the assay plates were incubated for 1 hr at 37 C and 5% CO2, fluorescence intensities in the assay plates were measured by an Envision (PerkinElmer, Shelton, CT) plate reader using three labels for measuring blue, green and red fluorescence at […] 460, 535 and 590 nm respectively.
For C=CCCCCCCCCC(=O)OCCCC, the “fluorescence, % of fluorescent control” value was 0.0489%. For N[C@@H](CSCCCO)C(=O)O, the “fluorescence, % of fluorescent control” value was 0.157% [at 46 µM]. For CN(C)CC/C=C1/c2ccccc2COc2ccc(CC(=O)O)cc21, the “fluorescence, % of fluorescent control” value was -0.0647% [at 46 µM]. In the case of CC(C)COC(=O)c1ccccc1, the “fluorescence, % of fluorescent control” value is reported as 0.148%. In the case of c1ccc(-c2nn[nH]n2)cc1, the “fluorescence, % of fluorescent control” value is reported as -0.0804%. For N#Cc1cscn1, the “fluorescence, % of fluorescent control” value was -0.0032%. In the case of Cc1ccc(N)cc1S(=O)(=O)O, the “fluorescence, % of fluorescent control” value is reported as 3.4%. For COP(=O)(O)OP(=O)(O)OC, the “fluorescence, % of fluorescent control” value was -0.126%. With CC(C)C1OCCN1CCOC(=O)NCCCCCCNC(=O)OCCN1CCOC1C(C)C (stereo not given) the “fluorescence, % of fluorescent control” value was 0.17%. For CC12CCC(C1)C(C)(C)C2O (stereo not given), the “fluorescence, % of fluorescent control” value was -0.0573%. With CCCCOCC(C)O (stereo not given) the “fluorescence, % of fluorescent control” value was -0.0074% [at 95.7 µM]. For OC[C@H]1O[C@@H](O[C@@H]2[C@@H](CO)O[C@](O)(CO)[C@H]2O)[C@H](O)[C@@H](O)[C@H]1O, the “fluorescence, % of fluorescent control” value was -0.0415% [at 46 µM]. For Cc1ccc(C)c([N+](=O)[O-])c1, the “fluorescence, % of fluorescent control” value was 0.0329%. For C[C@H]1[C@@H](c2ccccc2)NC(=O)N1C, the “fluorescence, % of fluorescent control” value was -0.0759%. For CC(=O)c1cc(C)oc1C, the “fluorescence, % of fluorescent control” value was 0.0449% [at 95.7 µM]. In the case of COc1ccc(CCO)cc1, the “fluorescence, % of fluorescent control” value is reported as -0.0012%. With OCCN1CCOCC1 the “fluorescence, % of fluorescent control” value was 0.0473%. In the case of CCCCCCCCCCOC(C)=O, the “fluorescence, % of fluorescent control” value is reported as 0%. In the case of O=C(O)c1cc2ccccc2nc1C(=O)O, the “fluorescence, % of fluorescent control” value is reported as -0.0887%. In the case of C=C(C)c1cccc(C(C)(C)N=C=O)c1, the “fluorescence, % of fluorescent control” value is reported as -0.0248%. For C=CCSSCCC, the “fluorescence, % of fluorescent control” value was 0.0531%. In the case of CC(C)OC(=O)OCOP(=O)(CO[C@H](C)Cn1cnc2c(N)ncnc21)OCOC(=O)OC(C)C, the outcome is reported as “inactive”. For Cn1c(=O)c2[nH]c(Br)nc2n(C)c1=O, the “fluorescence, % of fluorescent control” value was 0.0004% [at 46 µM]. In the case of CCCCCC/C=C/C(=O)OC, the “fluorescence, % of fluorescent control” value is reported as -0.0871%. For CC(C)=CCC/C(C)=C/COC=O, the “fluorescence, % of fluorescent control” value was -0.0372%. For CCc1occc(=O)c1O, the “fluorescence, % of fluorescent control” value was -0.0287%. For O=C(CN1CCNCC1)NC1CCCCC1, the “fluorescence, % of fluorescent control” value was -0.0065% [at 46 µM]. For O=C=NCC1CCCC(CN=C=O)C1 (stereo not given), the “fluorescence, % of fluorescent control” value was -0.0353%. With CC(C)(C)NC[C@H](O)COc1cccc2c1CCCC2=O the fluorescence, % of fluorescent control was 0.0464% [at 18.6 µM]. For O=C(NCN1CCOCC1)c1cnccn1, the “fluorescence, % of fluorescent control” value was 0.266% [at 46 µM]. In the case of CC1(C)[C@H]2CC[C@](C)(C2)[C@H]1O, the “fluorescence, % of fluorescent control” value is reported as -0.1% [at 95.7 µM]. In the case of CC(Oc1cc(Cl)ccc1Cl)C(=O)O (stereo not given), the “fluorescence, % of fluorescent control” value is reported as -0.199%. In the case of OC[C@@H](O)C(O)[C@@H](O)CO (stereo not given in full), the “fluorescence, % of fluorescent control” value is reported as 0.0151% [at 95.7 µM]. With Cc1c(Cl)cccc1Cl the “fluorescence, % of fluorescent control” value was 0.0323%. In the case of CN1CCOC(c2ccccc2)c2ccccc2C1 (stereo not given), the fluorescence, % of fluorescent control is reported as 0.0046% [at 18.6 µM]. For C=CCCCCCCCC, the “fluorescence, % of fluorescent control” value was 0.0676%. With CCC(=O)CC the “fluorescence, % of fluorescent control” value was 0.0342%. For c1ccc(B(c2ccccc2)c2ccccc2)cc1, the “fluorescence, % of fluorescent control” value was 0.169%. In the case of CCCCOC(=O)C(C)O (stereo not given), the “fluorescence, % of fluorescent control” value is reported as 0.0053%. In the case of O=C(O)CSCC(=O)NC1CCSC1=O (stereo not given), the “fluorescence, % of fluorescent control” value is reported as 0.014% [at 46 µM].
